Test results as given in the supplement of paper PMC11732987, “Enantioselective OTUD7B fragment discovery through chemoproteomics screening and high-throughput optimisation” (Communications Chemistry, 2025).
Unmarked numbers belong to inactive results.

Columns and labels:
Assay in all cases: log2 ratio of Biotin-Ahx-Ub-VS probe labelling (fragment/DMSO); higher = less target engagement (more negative = stronger competition), active = hit call of the paper (q ≤ 0.05, log2 ratio ≤ -1)
Details in all cases: compound concentration: 200 uM; treatment time: 3 h
ALG13 = molecular target: T1, ALG13 (UniProt Q9NP73)
T1 sequence (whole entry): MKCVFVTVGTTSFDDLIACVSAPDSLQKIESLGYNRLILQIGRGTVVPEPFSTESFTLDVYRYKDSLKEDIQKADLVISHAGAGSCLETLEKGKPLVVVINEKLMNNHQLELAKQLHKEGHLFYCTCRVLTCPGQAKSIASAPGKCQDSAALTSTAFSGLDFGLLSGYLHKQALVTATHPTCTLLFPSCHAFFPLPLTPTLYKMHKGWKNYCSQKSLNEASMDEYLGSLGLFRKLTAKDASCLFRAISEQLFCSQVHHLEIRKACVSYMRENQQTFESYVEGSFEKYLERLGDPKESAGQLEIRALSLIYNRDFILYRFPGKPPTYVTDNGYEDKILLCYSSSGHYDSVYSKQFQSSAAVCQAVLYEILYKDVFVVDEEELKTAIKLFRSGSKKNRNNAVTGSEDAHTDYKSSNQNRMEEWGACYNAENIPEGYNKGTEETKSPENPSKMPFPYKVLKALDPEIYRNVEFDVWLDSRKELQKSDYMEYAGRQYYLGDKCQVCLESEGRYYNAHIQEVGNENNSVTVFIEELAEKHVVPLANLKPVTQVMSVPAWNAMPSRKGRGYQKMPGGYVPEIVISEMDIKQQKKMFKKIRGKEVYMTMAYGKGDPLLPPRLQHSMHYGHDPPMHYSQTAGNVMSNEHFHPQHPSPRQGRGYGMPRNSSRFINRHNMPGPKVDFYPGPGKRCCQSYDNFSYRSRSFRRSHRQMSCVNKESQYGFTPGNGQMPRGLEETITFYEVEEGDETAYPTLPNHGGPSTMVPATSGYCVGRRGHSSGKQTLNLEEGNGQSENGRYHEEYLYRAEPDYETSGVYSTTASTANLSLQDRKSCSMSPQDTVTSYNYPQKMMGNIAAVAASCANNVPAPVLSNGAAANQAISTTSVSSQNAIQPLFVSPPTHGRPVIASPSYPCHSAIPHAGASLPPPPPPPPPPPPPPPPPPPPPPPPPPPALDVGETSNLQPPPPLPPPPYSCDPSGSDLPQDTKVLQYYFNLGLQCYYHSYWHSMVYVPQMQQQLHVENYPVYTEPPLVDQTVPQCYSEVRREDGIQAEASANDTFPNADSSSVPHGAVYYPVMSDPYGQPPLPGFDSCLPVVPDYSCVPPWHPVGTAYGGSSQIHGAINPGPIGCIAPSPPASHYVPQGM
Summary of the method: (§1)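 Fragment (200 µM) or vehicle was incubated for 3 h with triplicate HEK293T lysate samples of 495 µg, which were then treated with Biotin-Ahx-Ub-VS at 0.5 µM final for 1 h. Labelled DUBs were enriched on NeutrAvidin, digested with LysC and trypsin, and analysed by diaPASEF LC-MS/MS. Values are average log2 fragment/vehicle ratios from an unpaired t-test on global-median-normalised Spectronaut label-free quantities, using proteins with ≥2 unique peptides.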

ATXN3 = ATXN3 (UniProt P54252)
Sequence of ATXN3 (P54252 whole entry): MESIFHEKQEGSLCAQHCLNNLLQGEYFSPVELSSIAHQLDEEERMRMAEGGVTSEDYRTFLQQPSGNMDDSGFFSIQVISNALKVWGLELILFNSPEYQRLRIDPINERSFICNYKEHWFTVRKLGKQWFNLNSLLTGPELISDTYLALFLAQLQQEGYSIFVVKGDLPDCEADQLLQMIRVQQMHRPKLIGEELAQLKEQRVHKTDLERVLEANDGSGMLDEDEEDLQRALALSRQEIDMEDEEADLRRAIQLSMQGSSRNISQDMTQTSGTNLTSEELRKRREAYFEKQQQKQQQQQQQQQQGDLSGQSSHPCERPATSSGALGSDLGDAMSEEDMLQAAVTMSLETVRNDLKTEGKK
Summary of the method: as §1

BAP1 = molecular target: T2, BAP1 (UniProt Q92560)
T2 sequence (whole entry): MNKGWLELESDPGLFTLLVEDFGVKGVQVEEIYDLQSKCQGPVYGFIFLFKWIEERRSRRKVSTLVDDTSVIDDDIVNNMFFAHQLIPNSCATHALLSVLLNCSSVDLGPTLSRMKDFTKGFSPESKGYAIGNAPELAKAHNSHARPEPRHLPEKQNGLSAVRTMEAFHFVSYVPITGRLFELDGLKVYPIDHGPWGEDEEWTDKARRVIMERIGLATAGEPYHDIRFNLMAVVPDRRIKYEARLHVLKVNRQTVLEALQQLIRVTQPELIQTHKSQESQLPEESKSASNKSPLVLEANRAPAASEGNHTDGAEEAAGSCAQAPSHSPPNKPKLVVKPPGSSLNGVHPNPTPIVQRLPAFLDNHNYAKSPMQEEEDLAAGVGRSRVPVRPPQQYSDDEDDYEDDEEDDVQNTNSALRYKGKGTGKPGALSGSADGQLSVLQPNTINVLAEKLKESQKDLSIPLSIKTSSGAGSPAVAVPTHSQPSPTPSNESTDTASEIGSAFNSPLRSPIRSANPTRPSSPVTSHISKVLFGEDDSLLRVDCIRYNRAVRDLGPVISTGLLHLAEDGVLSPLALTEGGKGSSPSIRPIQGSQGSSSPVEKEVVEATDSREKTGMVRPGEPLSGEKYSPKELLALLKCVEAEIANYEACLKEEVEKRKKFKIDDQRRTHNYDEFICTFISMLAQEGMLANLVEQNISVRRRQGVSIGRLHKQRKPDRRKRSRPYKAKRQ
Summary of the method: as §1

EIF3F = EIF3F (UniProt O00303)
Sequence of EIF3F (O00303 whole entry): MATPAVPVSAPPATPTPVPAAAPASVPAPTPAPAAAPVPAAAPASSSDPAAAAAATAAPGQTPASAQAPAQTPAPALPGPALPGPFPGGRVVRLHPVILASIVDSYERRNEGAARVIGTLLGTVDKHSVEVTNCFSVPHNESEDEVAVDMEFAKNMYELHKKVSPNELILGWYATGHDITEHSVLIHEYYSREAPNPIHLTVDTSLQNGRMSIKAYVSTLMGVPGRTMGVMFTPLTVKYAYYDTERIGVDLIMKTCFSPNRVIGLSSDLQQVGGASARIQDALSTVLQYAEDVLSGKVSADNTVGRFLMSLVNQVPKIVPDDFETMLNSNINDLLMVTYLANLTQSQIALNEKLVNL
Summary of the method: as §1

EIF3H = EIF3H (UniProt O15372)
Sequence of EIF3H (O15372 whole entry): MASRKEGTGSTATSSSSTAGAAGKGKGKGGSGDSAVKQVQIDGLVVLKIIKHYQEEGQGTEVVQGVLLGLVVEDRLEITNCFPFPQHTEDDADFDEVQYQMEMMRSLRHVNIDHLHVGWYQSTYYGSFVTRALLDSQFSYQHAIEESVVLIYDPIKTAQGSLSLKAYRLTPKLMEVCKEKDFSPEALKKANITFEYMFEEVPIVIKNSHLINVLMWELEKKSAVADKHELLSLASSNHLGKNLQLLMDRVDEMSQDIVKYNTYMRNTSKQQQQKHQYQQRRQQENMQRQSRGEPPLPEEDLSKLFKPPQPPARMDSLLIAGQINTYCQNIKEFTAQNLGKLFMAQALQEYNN
Summary of the method: as §1

FAM105A = molecular target: T3, FAM105A (UniProt Q9NUU6)
T3 sequence (whole entry): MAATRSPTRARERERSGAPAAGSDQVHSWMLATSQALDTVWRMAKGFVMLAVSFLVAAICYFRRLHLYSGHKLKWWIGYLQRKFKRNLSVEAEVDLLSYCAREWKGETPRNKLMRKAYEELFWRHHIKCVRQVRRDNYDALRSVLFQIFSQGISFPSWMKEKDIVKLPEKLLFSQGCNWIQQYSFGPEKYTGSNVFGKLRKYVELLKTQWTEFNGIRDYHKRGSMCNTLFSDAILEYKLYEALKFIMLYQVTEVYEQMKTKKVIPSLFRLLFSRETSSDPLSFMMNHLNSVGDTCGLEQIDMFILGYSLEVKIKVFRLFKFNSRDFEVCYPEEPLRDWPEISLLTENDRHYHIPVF
Summary of the method: as §1

OTUB1 = OTUB1 (UniProt Q96FW1)
Sequence of OTUB1 (Q96FW1 whole entry): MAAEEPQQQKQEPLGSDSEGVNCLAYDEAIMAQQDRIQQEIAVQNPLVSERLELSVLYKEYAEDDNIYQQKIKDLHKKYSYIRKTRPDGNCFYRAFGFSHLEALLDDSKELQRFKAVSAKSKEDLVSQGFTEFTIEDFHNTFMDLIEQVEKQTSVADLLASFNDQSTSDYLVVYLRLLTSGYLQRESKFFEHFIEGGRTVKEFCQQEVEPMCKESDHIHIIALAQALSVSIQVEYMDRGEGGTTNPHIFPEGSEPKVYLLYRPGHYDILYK
Summary of the method: as §1

OTUD4 = molecular target: T4, OTUD4 (UniProt Q01804)
T4 sequence (whole entry): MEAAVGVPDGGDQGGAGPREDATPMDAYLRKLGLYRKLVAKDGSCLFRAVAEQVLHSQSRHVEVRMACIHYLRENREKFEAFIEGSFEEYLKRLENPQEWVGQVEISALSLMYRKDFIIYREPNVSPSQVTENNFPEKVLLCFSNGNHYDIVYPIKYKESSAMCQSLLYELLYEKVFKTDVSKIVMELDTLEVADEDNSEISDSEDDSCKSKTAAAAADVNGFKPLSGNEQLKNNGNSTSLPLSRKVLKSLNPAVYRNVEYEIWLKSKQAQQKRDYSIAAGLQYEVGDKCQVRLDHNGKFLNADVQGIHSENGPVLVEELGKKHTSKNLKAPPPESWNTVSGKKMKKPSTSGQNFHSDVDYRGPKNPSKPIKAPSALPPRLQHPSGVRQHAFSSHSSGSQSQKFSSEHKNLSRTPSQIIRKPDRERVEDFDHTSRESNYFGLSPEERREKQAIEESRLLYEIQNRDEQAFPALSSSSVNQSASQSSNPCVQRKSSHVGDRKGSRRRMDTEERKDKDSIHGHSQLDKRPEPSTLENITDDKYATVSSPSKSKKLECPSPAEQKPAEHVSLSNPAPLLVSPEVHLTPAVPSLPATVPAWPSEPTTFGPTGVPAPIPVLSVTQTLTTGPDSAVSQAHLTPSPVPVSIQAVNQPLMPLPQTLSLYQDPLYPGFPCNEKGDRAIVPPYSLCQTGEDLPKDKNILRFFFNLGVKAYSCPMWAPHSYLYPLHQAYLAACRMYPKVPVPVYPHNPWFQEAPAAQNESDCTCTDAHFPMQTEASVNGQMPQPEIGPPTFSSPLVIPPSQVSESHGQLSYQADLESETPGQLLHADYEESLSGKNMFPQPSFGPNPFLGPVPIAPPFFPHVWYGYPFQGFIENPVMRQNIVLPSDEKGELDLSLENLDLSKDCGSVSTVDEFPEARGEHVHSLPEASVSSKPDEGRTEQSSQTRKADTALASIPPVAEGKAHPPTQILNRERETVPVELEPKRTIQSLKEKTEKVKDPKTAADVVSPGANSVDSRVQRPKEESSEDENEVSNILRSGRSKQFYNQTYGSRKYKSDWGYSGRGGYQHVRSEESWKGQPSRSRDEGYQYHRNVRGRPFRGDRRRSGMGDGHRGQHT
Summary of the method: as §1

OTUD5 = molecular target: T5, OTUD5 (UniProt Q96G74)
T5 sequence (whole entry): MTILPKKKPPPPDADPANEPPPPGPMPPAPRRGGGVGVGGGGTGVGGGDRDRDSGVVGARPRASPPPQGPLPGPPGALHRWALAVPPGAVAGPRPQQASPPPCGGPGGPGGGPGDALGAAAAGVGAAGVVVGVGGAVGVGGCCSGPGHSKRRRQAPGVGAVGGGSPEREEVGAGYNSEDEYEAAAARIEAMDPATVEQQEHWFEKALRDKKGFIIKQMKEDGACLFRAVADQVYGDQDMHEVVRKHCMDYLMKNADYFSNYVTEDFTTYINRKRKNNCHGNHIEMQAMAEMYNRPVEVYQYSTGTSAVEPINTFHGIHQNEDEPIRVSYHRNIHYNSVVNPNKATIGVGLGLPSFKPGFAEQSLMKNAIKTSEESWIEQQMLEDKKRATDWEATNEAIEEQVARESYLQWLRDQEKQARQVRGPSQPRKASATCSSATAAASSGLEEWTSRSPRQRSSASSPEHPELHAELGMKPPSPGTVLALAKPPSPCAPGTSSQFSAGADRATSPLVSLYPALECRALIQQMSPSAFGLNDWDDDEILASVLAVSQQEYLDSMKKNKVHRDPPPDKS
Summary of the method: as §1

O=C(CCl)Nc1cc(Cl)ccc1-n1cncn1
log2 ratio of Biotin-Ahx-Ub-VS probe labelling (ALG13): 0.0898 | log2 ratio of Biotin-Ahx-Ub-VS probe labelling (ATXN3): -0.881 | log2 ratio of Biotin-Ahx-Ub-VS probe labelling (BAP1): -3 (active) | log2 ratio of Biotin-Ahx-Ub-VS probe labelling (EIF3F): -0.457 | log2 ratio of Biotin-Ahx-Ub-VS probe labelling (EIF3H): 0.376 | log2 ratio of Biotin-Ahx-Ub-VS probe labelling (FAM105A): 0.14 | log2 ratio of Biotin-Ahx-Ub-VS probe labelling (OTUB1): -0.487 | log2 ratio of Biotin-Ahx-Ub-VS probe labelling (OTUD4): -0.779 | log2 ratio of Biotin-Ahx-Ub-VS probe labelling (OTUD5): -1.05 (active)
